A selection: hits, their analogues and other compounds. The true share with any hit is near 1.8%.
GLP1R cytotox = qHTS of GLP-1 Receptor Inverse Agonists: Cytotox Screen. HEK293 cAMP-luciferase reporter cells, luminescence, 24 h. Potency, µM (highest dose often 38.3 µM), actives largely listed as inhibitors. hit rate 0.13% among 410,000. AID 624418, 2012;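 also: loss of luciferase light is scored as toxicity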
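Here, cytotoxicity is scored as loss of luminescence. The MLSMR collection was tested on cells seeded in medium containing 10% Nu serum, with a 24 hr compound exposure preceded by 12 hours of culture.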
GLP-1R agonist = qHTS of GLP-1 Receptor Agonists; Potency, µM (doses to about 45.6 µM), hits mostly activators; Glucagon-like peptide 1 receptor (Homo sapiens), P43220; AID 624172, 2012; HEK293 GLP-1R CRE-luciferase, luminescence, 4-6 h; cells express a hypersensitive GLP-1R form; hit rate 0.007% among 380,000
TSHR antag = Antagonists of the Thyroid Stimulating Hormone Receptor: HTS campaign | Thyrotropin receptor (Homo sapiens), P16473 | activity change, negative = inhibition, % at 11.5 µM | hit rate 0.2% among 330,000 | TSHR-expressing cells, TSH-stimulated cAMP HTRF, 2 h; stronger effect = lower value;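 active = activity change below a set negative limit, meaning inhibition stronger than a set level, cut at about -70% in these data; inconclusive = activity change between two set negative limits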
Target sequence (P16473 whole entry, looked up): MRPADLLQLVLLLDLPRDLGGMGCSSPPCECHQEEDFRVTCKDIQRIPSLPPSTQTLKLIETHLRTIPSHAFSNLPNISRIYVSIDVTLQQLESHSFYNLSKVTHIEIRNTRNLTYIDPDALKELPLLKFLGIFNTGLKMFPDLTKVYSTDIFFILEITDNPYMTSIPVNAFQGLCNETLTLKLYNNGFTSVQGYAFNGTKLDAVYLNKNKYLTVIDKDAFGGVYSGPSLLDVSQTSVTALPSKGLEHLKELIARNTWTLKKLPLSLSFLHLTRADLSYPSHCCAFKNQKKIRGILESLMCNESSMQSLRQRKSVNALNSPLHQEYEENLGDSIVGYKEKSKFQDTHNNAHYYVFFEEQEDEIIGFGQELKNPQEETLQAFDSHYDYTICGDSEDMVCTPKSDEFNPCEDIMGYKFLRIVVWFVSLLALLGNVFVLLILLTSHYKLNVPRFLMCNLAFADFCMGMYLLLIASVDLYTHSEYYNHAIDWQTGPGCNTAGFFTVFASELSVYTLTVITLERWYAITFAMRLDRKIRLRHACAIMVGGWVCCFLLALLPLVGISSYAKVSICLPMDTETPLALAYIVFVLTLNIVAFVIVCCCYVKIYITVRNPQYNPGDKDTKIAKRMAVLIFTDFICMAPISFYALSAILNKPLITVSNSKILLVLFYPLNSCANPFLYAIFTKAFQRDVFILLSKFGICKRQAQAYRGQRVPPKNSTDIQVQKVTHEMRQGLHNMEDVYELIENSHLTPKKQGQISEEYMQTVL
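Freshly harvested TSHR cells receive pin-tooled compound, then EC80 TSH at 4nM final. After 2 hours at 37 deg C, antibody in lysis buffer and cAMP-d2 are added; 30 minutes at ambient temperature precede the HTRF read.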
PTHR1 ag = qHTS for PTHR1 Agonists: Primary Screen. Parathyroid hormone/parathyroid hormone-related peptide receptor (Homo sapiens), Q03431. HEK293 GP2 PTHR1 cells, GloSensor cAMP luminescence, 1 h. Potency, µM (highest dose often 115 µM), actives largely listed as activators. hit rate 0.075% among 410,000. AID 743266, 2014; also: nearly all actives have a fitted effect of over 55% in size
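HEK-293-derived GP2 cells expressing PTHR1 and a GloSensor cAMP reporter, 3,000/well, plated overnight, given luciferin plus IBMX (each 0.5 mM as added) for 1 h at 37 °C, then compound for 1 h at 37 °C. Luminescence was read after 15 min at room temperature.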
GLP-1R inv ag = qHTS of GLP-1 Receptor Inverse Agonists (Inhibition Mode). HEK293 GLP-1R CRE-luciferase, luminescence, 24 h; GLP-1R form is constitutively active. hit rate 1.6% among 410,000. Potency, µM (highest dose often 38.3 µM), usual class: inhibitors; also: nearly all actives have a fitted effect of over 55% in size
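Inverse agonism was detected as reduced cAMP-driven luciferase luminescence after 24 h compound treatment. The cells were HEK293 clones expressing constitutively active human GLP-1R with the reporter. Reporter-only and GPR119 cell lines served as counterscreen controls.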
Numbers stand for hits. Unless noted, calls follow the shape of the dose curve; as a rule, active = well fitted curve in the direction sought with a large enough effect; inconclusive = small, poorly fitted or top-dose-only effect, or another doubt; inactive = no such curve, though single readings can be large; an effect the other way counts as inactive or inconclusive.

`CN(C)C=NC(=O)c1[nH]c2ccc(Cl)cc2c1-c1ccccc1` gave GLP1R cytotox inconclusive, GLP-1R agonist inactive, TSHR antag inactive, PTHR1 ag inactive and GLP-1R inv ag 11µM.
CCOc1ccc(Nc2cc(C)nc3nc(Cc4ccc(Cl)cc4)nn23)cc1 was read as GLP1R cytotox inactive, PTHR1 ag inactive and GLP-1R inv ag inactive.
c1ccc(COc2cccc(CNn3cnnc3)c2)cc1 was read as GLP1R cytotox inactive, GLP-1R agonist inactive, TSHR antag inactive, PTHR1 ag inactive and GLP-1R inv ag inactive.
`O=c1c(-c2ccccc2)nc2ccccc2n1C(CCc1ccccc1)c1nc2ccccc2[nH]1` (centres undefined) gave GLP1R cytotox inactive, PTHR1 ag inactive and GLP-1R inv ag 10µM.
Cc1cccc(-c2nc(CN3CCCC(C(=O)NC4CCCCC4)C3)c(C)o2)c1 (centres undefined) was read as GLP1R cytotox inconclusive, GLP-1R agonist inactive, TSHR antag inactive, PTHR1 ag inconclusive and GLP-1R inv ag 3.55µM.
For COc1ccc(CCNc2oc(COc3ccccc3)nc2C#N)cc1 the results were GLP1R cytotox inactive, GLP-1R agonist inactive, TSHR antag inactive, PTHR1 ag inactive and GLP-1R inv ag inconclusive.
`C#CCOc1c(Br)cc(C2C(C(=O)OC)=C(C)NC3=C2C(=O)c2ccccc23)cc1OCC` (centres undefined) gave GLP1R cytotox inconclusive, PTHR1 ag inactive and GLP-1R inv ag inconclusive.
For COc1ccc(-n2c(C)cc(C(=O)CN3C(=O)NC4(CCCc5sccc54)C3=O)c2C)cc1 (centres undefined) the results were GLP1R cytotox inactive, GLP-1R agonist inactive, TSHR antag inactive, PTHR1 ag inactive and GLP-1R inv ag 12.6µM.
`Cc1cc(Nc2cccc(Cl)c2)nc2ccc(NC(=O)COc3ccc(Cl)cc3)cc12` gave GLP1R cytotox inactive, GLP-1R agonist inactive, PTHR1 ag inactive and GLP-1R inv ag inactive.
`CCN(C(=O)CSc1nc2ccccc2nc1Cc1ccc(F)cc1)c1cccc(C)c1` gave GLP1R cytotox inactive, PTHR1 ag inactive and GLP-1R inv ag inactive.
For O=C(NN=C1CCCC1)c1[nH]c2ccc(Br)cc2c1-c1ccccc1 the results were GLP1R cytotox inconclusive, GLP-1R agonist inactive, TSHR antag inactive, PTHR1 ag inactive and GLP-1R inv ag 5µM.
`O=C(O)CC/C(=C\c1ccc(N2CCCC2)c([N+](=O)[O-])c1)c1nc2ccccc2s1` gave GLP1R cytotox inactive, GLP-1R agonist inactive, TSHR antag inactive, PTHR1 ag inactive and GLP-1R inv ag inactive.
Screening CC1(C)Cc2cccc(C(=O)NC3CCN(Cc4ccccc4)CC3)c2O1 returned GLP1R cytotox inactive, GLP-1R agonist inactive, TSHR antag inactive, PTHR1 ag inactive and GLP-1R inv ag 10µM.
For C[C@]12c3[nH]c4ccc(Cl)cc4c3CCN1C(=O)[C@@H](CC(=O)NCC13CC4CC(CC(C4)C1)C3)C[C@@H]2C(=O)N1CCOCC1 the results were GLP1R cytotox inactive, GLP-1R agonist inactive, TSHR antag inactive, PTHR1 ag inactive and GLP-1R inv ag 10µM.
CCN(CCCNC(=O)Cn1ncc2c([nH]c3ccc(C)cc32)c1=O)c1ccccc1 was read as GLP1R cytotox inactive, GLP-1R agonist inactive, TSHR antag inactive, PTHR1 ag inactive and GLP-1R inv ag inactive.
Screening CCOc1cc(N2CCOCC2)c(OCC)cc1NC(=O)CSc1ccccc1C(=O)O returned GLP1R cytotox inactive, GLP-1R agonist inactive, TSHR antag inactive, PTHR1 ag inactive and GLP-1R inv ag inactive.
`CCOc1ccc(NC(=O)c2ccc3c(c2)CCN3S(=O)(=O)c2ccc(Cl)cc2)cc1` gave GLP1R cytotox inactive, PTHR1 ag inactive and GLP-1R inv ag inactive.
Screening Cc1nn(CC(=O)NCc2ccccc2Cl)c(=O)c2cccn12 returned GLP1R cytotox inactive, PTHR1 ag inactive and GLP-1R inv ag inactive.
COC(=O)c1[nH]c2ccccc2c1NC(=O)CN1CCN(c2cccc(OC)c2)C(C)C1 (centres undefined) was read as GLP1R cytotox inactive, GLP-1R agonist inactive, TSHR antag inactive, PTHR1 ag inactive and GLP-1R inv ag 10µM.
O=C(O)c1ccc(NC2=C/C(=N/S(=O)(=O)c3ccccc3)c3ccccc3C2=O)cc1 was read as GLP1R cytotox inconclusive, GLP-1R agonist inactive, TSHR antag -73.6, PTHR1 ag inactive and GLP-1R inv ag inconclusive.
Screening COc1ccc(NC(=S)N=Nc2c(O)[nH]c3ccccc23)cc1 returned GLP1R cytotox 3.2µM, GLP-1R agonist inactive, TSHR antag inactive, PTHR1 ag inactive and GLP-1R inv ag inconclusive.
Screening Cc1ccc(S(=O)(=O)C(CNS(=O)(=O)c2ccc(F)c(C(F)(F)F)c2)c2ccco2)cc1 (centres undefined) returned GLP1R cytotox inactive, PTHR1 ag inactive and GLP-1R inv ag inactive.
Screening CCC(=O)Nc1ccc(CC)cc1-c1nc2ccccc2n(CC(=O)Nc2cccc(OC)c2)c1=O returned GLP1R cytotox inactive, PTHR1 ag inactive and GLP-1R inv ag inactive.
Screening Cc1ccc(C)c(S(=O)(=O)/N=C(/Nc2ccccc2)c2ccccc2)c1 returned GLP1R cytotox inactive, GLP-1R agonist inactive, TSHR antag inactive, PTHR1 ag inactive and GLP-1R inv ag 10µM.
For CCN(CC)S(=O)(=O)c1ccc2c(c1)N(CC(=O)NCc1ccccc1)C(=O)C1CCCCN21 (centres undefined) the results were GLP1R cytotox inactive, PTHR1 ag inactive and GLP-1R inv ag inactive.
`Cc1cc(C)c2c(=O)cc(C(=O)Nc3ccc(S(=O)(=O)Nc4onc(C)c4C)cc3)oc2c1` gave GLP1R cytotox inactive, PTHR1 ag inactive and GLP-1R inv ag inactive.
For CCc1ccccc1-n1nnc(-c2nsc(NC(=O)c3ccc(C)c(C)c3)n2)c1C the results were GLP1R cytotox inactive, PTHR1 ag inactive and GLP-1R inv ag 1.1µM.
Screening CC(NC(=O)c1ccc(C(F)(F)F)cc1)C(c1ccccc1)N1CCOCC1 (centres undefined) returned GLP1R cytotox inactive, GLP-1R agonist inactive, TSHR antag inactive, PTHR1 ag inactive and GLP-1R inv ag inactive.
For COC(=O)c1ccc(/C=N/OCC(=O)NC2CCCC(C)C2C)cc1 (centres undefined) the results were GLP1R cytotox inactive, GLP-1R agonist inactive, TSHR antag inactive, PTHR1 ag inactive and GLP-1R inv ag inconclusive.
CCOc1ccc(/C=C/C(O)=C2/C(=O)N(C)C3(C)CC2c2ccccc2O3)cc1OC (centres undefined) was read as GLP1R cytotox inactive, GLP-1R agonist inactive, TSHR antag inactive, PTHR1 ag inactive and GLP-1R inv ag 3.2µM.
